Measured values from ChEMBL document CHEMBL1961873, “Compounds: GSK PKIS; Assays: Nanosyn kinase panel” (2012).

Assays:
[1] = target: Mitogen-activated protein kinase 3 (Homo sapiens) (UniProt P27361); settings: at 1 µM;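 also: values are mean percent inhibition of MAPK3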
[2] = target: SRSF protein kinase 3 (Homo sapiens) (UniProt Q9UPE1); settings: at 0.1 µM
[3] = target: SRSF protein kinase 3 (Homo sapiens) (UniProt Q9UPE1); settings: at 1 µM
[4] = target: Mitogen-activated protein kinase 14 (Homo sapiens) (UniProt Q16539); settings: at 0.1 µM
Mitogen-activated protein kinase 14 (Homo sapiens), sequence (Q16539 whole entry): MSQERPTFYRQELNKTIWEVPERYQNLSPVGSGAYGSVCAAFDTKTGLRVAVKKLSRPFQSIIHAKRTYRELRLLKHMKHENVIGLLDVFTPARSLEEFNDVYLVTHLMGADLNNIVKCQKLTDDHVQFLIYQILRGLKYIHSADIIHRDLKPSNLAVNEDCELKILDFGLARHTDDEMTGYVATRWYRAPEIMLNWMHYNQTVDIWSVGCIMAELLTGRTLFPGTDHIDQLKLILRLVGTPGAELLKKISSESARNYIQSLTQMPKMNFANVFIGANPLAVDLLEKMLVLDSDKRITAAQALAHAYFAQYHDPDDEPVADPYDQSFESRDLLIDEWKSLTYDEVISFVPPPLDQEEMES

[5] = target: Mitogen-activated protein kinase 14 (Homo sapiens) (UniProt Q16539); settings: at 1 µM
[6] = target: Mitogen-activated protein kinase 11 (Homo sapiens) (UniProt Q15759); settings: at 0.1 µM
Mitogen-activated protein kinase 11 (Homo sapiens), sequence (Q15759 whole entry): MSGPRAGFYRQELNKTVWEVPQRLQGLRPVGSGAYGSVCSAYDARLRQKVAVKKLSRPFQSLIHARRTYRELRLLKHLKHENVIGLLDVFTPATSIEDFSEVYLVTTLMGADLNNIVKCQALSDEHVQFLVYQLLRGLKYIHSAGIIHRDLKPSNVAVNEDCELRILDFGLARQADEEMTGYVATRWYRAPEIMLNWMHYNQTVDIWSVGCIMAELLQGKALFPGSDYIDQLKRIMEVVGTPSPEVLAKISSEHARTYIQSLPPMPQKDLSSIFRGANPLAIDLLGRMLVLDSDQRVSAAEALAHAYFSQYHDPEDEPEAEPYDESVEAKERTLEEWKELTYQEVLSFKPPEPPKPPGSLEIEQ

[7] = target: Mitogen-activated protein kinase 11 (Homo sapiens) (UniProt Q15759); settings: at 1 µM
[8] = target: T1, Mitogen-activated protein kinase 13 (Homo sapiens) (UniProt O15264); settings: at 0.1 µM
T1 sequence (whole entry): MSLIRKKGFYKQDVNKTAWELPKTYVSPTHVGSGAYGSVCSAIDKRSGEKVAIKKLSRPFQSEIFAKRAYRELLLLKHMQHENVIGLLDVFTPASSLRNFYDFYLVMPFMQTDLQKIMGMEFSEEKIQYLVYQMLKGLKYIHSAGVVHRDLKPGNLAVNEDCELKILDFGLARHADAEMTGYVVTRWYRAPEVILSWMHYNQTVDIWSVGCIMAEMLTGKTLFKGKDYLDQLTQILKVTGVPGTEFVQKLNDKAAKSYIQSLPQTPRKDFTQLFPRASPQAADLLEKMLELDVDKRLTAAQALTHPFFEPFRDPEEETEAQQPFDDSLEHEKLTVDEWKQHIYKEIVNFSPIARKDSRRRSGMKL

[9] = target: T1, Mitogen-activated protein kinase 13 (Homo sapiens); settings: at 1 µM
[10] = target: T2, Mitogen-activated protein kinase 12 (Homo sapiens) (UniProt P53778); settings: at 0.1 µM
T2 sequence (whole entry): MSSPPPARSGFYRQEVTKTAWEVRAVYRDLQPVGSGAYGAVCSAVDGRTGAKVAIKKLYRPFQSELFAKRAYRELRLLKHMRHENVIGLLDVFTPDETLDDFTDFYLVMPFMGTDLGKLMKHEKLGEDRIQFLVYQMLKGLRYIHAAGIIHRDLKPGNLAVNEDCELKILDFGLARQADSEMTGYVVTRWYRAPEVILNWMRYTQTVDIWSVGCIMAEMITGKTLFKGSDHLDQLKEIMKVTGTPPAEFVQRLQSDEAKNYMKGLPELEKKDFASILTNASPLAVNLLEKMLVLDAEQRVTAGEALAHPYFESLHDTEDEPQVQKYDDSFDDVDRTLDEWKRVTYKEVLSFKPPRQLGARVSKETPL

[11] = target: T2, Mitogen-activated protein kinase 12 (Homo sapiens); settings: at 1 µM
[12] = target: SRSF protein kinase 1 (Homo sapiens) (UniProt Q96SB4); settings: at 0.1 µM
SRSF protein kinase 1 (Homo sapiens), sequence (Q96SB4 whole entry, canonical isoform): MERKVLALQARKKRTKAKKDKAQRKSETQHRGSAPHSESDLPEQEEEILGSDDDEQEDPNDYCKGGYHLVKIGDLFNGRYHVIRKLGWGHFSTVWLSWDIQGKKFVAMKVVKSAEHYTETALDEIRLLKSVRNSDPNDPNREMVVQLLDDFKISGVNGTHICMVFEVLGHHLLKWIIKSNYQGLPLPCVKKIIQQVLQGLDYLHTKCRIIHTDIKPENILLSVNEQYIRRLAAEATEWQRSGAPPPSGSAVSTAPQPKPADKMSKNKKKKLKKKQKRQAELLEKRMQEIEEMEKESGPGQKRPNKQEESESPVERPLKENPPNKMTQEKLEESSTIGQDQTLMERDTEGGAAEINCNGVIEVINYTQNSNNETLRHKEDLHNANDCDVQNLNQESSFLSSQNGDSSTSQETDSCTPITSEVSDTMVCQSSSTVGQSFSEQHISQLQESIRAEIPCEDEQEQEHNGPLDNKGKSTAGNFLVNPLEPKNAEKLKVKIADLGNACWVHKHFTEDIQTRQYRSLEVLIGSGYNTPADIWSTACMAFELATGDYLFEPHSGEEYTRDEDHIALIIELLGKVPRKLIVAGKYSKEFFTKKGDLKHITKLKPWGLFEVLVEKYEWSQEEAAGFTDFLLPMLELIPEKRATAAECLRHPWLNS

[13] = target: SRSF protein kinase 1 (Homo sapiens) (UniProt Q96SB4); settings: at 1 µM
[14] = target: Phosphatidylinositol 4,5-bisphosphate 3-kinase catalytic subunit alpha isoform (Homo sapiens) (UniProt P42336); settings: at 0.1 µM
Phosphatidylinositol 4,5-bisphosphate 3-kinase catalytic subunit alpha isoform (Homo sapiens), sequence (P42336 whole entry, canonical isoform): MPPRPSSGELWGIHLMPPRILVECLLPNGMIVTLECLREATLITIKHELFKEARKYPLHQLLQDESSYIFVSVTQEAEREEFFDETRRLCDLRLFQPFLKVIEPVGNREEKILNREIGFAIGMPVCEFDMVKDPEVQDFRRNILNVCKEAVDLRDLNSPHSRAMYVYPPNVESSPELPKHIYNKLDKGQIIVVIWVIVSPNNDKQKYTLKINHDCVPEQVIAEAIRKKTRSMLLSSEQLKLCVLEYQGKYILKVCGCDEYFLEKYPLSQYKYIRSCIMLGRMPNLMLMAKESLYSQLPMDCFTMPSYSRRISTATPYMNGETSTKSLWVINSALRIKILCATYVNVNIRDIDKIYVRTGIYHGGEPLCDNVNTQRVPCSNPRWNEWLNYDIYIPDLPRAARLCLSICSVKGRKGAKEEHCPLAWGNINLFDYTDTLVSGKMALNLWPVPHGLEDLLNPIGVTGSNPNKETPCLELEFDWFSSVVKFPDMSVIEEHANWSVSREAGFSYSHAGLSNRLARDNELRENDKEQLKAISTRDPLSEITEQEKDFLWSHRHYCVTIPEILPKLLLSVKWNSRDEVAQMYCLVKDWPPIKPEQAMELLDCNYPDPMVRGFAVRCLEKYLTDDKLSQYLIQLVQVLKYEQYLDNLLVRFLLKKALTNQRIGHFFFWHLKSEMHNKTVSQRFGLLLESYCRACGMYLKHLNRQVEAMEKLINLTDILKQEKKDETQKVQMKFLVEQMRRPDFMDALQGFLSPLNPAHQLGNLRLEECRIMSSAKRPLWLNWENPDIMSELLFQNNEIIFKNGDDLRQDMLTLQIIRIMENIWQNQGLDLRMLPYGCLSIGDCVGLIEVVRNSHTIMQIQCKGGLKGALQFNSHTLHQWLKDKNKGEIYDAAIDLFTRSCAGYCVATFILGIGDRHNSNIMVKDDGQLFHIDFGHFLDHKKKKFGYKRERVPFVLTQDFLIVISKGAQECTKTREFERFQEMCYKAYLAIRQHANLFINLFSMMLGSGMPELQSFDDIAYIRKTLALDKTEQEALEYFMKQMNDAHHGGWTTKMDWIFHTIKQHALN

[15] = target: Phosphatidylinositol 4,5-bisphosphate 3-kinase catalytic subunit alpha isoform (Homo sapiens) (UniProt P42336); settings: at 1 µM
[16] = target: T3, Phosphatidylinositol 4,5-bisphosphate 3-kinase catalytic subunit delta isoform (Homo sapiens) (UniProt O00329); settings: at 0.1 µM
T3 sequence (whole entry): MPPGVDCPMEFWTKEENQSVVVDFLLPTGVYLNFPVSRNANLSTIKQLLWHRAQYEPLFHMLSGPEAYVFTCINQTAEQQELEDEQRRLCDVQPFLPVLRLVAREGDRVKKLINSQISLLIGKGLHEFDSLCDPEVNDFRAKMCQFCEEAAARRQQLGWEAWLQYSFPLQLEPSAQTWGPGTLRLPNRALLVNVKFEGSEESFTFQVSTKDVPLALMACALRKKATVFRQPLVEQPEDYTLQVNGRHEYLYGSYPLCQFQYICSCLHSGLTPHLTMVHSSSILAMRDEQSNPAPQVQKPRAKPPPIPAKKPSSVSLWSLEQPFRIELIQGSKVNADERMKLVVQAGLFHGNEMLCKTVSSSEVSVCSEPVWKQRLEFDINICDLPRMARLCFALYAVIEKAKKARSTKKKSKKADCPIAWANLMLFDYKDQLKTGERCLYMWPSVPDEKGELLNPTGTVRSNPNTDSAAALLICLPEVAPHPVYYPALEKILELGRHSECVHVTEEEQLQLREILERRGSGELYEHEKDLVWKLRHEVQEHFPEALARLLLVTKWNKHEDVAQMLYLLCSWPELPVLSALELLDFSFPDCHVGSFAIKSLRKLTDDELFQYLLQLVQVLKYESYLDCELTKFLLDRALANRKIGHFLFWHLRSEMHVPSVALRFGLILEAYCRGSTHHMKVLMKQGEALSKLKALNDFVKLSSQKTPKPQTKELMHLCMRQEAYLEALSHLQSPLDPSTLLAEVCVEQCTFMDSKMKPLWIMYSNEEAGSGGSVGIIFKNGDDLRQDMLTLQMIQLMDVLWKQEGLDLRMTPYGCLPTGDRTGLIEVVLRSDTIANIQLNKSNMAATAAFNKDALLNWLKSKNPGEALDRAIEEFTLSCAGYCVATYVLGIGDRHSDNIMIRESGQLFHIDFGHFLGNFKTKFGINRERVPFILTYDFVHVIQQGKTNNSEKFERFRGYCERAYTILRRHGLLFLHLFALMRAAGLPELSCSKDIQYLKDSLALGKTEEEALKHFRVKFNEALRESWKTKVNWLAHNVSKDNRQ

[17] = target: T3, Phosphatidylinositol 4,5-bisphosphate 3-kinase catalytic subunit delta isoform (Homo sapiens); settings: at 1 µM
[18] = target: Phosphatidylinositol 4-kinase beta (Homo sapiens) (UniProt Q9UBF8); settings: at 0.1 µM
Phosphatidylinositol 4-kinase beta (Homo sapiens), sequence (Q9UBF8 2-816 limits assumed): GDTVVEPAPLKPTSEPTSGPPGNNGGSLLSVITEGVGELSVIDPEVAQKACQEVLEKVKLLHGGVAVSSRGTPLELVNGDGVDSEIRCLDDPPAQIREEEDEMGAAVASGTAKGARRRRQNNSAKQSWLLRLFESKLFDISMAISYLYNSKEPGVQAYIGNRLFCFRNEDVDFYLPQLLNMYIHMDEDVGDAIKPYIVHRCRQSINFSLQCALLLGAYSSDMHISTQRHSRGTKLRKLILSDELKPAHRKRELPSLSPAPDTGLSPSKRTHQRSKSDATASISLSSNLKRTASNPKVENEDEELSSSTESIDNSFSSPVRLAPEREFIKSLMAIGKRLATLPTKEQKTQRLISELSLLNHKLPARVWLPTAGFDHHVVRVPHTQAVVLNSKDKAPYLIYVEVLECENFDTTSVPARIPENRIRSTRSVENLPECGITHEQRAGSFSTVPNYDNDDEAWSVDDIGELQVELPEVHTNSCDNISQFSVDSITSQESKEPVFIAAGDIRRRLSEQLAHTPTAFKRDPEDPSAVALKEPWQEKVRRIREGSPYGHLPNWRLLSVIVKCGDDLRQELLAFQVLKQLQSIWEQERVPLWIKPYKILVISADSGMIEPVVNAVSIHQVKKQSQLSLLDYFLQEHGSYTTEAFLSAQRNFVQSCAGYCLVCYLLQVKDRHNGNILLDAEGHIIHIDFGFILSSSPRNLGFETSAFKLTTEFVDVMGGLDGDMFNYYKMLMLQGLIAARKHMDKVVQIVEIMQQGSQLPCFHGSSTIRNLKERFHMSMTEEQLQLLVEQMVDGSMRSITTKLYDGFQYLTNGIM

[19] = target: Phosphatidylinositol 4-kinase beta (Homo sapiens) (UniProt Q9UBF8); settings: at 1 µM
[20] = target: Sphingosine kinase 1 (Homo sapiens) (UniProt Q9NYA1); settings: at 0.1 µM;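 also: mean percent inhibition of SPHK1 activity, measured within the GSK PKIS screening panel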
Sphingosine kinase 1 (Homo sapiens), sequence (Q9NYA1 whole entry): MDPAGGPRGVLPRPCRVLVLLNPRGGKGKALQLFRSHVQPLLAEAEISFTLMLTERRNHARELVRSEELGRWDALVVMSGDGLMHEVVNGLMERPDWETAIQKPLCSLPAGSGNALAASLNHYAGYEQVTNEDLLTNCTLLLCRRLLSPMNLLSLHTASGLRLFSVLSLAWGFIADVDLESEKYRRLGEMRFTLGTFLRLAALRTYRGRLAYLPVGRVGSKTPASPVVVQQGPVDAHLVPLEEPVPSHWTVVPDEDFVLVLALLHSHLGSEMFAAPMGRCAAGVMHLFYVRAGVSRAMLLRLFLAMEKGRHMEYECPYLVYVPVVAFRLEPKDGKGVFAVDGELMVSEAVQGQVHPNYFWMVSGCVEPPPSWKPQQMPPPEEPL

SRSF protein kinase 3 (Homo sapiens), sequence (Q9UPE1 whole entry): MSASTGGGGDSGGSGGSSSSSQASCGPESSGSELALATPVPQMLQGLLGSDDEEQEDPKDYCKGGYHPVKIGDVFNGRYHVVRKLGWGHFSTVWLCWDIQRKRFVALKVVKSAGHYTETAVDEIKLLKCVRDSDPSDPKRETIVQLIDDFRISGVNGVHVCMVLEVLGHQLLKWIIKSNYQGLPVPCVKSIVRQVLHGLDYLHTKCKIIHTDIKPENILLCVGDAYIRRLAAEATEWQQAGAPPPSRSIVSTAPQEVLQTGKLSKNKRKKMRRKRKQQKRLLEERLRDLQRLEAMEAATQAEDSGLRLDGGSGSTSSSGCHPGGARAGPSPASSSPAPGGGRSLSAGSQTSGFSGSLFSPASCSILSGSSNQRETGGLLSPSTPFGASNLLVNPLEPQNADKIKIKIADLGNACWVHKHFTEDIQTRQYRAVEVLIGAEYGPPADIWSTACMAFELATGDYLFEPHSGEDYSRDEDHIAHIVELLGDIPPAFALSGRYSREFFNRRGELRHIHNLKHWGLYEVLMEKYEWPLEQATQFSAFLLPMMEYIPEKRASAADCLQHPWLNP
Mitogen-activated protein kinase 3 (Homo sapiens), sequence (P27361 whole entry): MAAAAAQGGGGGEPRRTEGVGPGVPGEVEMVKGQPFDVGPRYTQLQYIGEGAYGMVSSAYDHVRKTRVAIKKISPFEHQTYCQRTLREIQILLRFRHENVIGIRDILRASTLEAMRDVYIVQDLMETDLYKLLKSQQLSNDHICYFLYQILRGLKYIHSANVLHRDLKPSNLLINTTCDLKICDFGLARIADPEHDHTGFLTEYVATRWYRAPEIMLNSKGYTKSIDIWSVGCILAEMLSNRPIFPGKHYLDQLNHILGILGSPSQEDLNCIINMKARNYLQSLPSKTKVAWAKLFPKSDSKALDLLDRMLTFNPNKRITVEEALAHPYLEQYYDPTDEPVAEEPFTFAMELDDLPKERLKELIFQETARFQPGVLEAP

SMILES	inhibition [1] [%]	inhibition [2] [%]	inhibition [3] [%]	inhibition [4] [%]	inhibition [5] [%]	inhibition [6] [%]	inhibition [7] [%]	inhibition [8] [%]	inhibition [9] [%]	inhibition [10] [%]	inhibition [11] [%]	inhibition [12] [%]	inhibition [13] [%]	inhibition [14] [%]	inhibition [15] [%]	inhibition [16] [%]	inhibition [17] [%]	inhibition [18] [%]	inhibition [19] [%]	inhibition [20] [%]
CN(C)C(=O)O[C@@H]1CN[C@@H](C#Cc2cc3ncnc(Nc4ccc(OCc5cccc(F)c5)c(Cl)c4)c3s2)C1	1.36	-1.41	-1.97	5.64	2.87	3.3	6.17	1.12	1.11	0.57	1.28	-1.65	-5.46	0.17	29	3.66	20.8	-2.99	-0.33	0.88
COc1cc2ncnc(Nc3ccc4c(cnn4Cc4ccccc4)c3)c2cc1OC	3.12	-1.9	-0.51	4.33	3.94	1.39	1.39	3.21	2.74	2.87	3.71	-4.03	-2.33	1.81	2.38	0.53	1.87	1.81	4.03	0.61
O=S(=O)(CCOCc1ccc(-c2ccc3ncnc(Nc4ccc(OCc5cccc(F)c5)c(Cl)c4)c3c2)o1)c1ccccc1	1.69	-0.89	1.24	0.07	0.7	-0.78	-0.75	1.66	1.53	1.14	4.2	-2.76	-1.54	1.05	12.9	0.99	10.1	0.56	0.4	1.08
CN(C)CCCn1c(-c2nonc2N)nc2cnccc21	2.88	-1.86	-1.05	5.93	12.9	3.87	8.3	1.23	4.99	3.33	3.42	-2.65	-4.44	2.84	5.05	1.95	4.09	0.95	3.34	2.52
CC(C)c1ccc(Nc2nccc(-c3cnn4ncccc34)n2)cc1	3	-1.04	0.7	-1.86	28.2	2.54	5.44	1.62	5.42	-0.84	4.14	-1.68	-0.8	1.41	4.52	2.45	6.78	2.86	3.34	4.11
OCc1ccc(-c2nc(-c3ccccn3)c(-c3ccc4c(c3)OCO4)[nH]2)cc1	1.38	1.23	-0.15	4.43	14.9	4.13	4.4	3.05	4.05	0.63	2.49	-1.33	-3.19	3.36	2.23	1.52	3.07	-1.63	-0.21	0
O=C1Nc2ccccc2/C1=C/Nc1ccc2[nH]c(=O)[nH]c2c1	3.88	-2.26	-0.78	11.6	11.5	5.12	9.63	3.8	4.97	0.57	3.5	-1.11	-0.39	4.42	4.19	1.87	2.83	-0.1	2.4	11.5
CCn1c(-c2nonc2N)nc2ccc(F)cc21	7.45	-2.41	-1.12	5.24	8.37	7.69	9.2	2.3	6.26	3.81	3.36	-1.22	2.61	4.99	4.15	3.09	2.96	-0.18	6.29	0.88
COc1cc(/C=N/Nc2ncnc3c2cnn3C(C)C)ccc1O	2.88	-2.39	-1.29	1.82	3.92	0.99	2.61	1.12	3.06	1.85	1.85	-0.73	1.12	19	70.5	20.9	71.3	-8.74	26.5	0.17
CS(=O)(=O)CCNCc1nc(-c2ccc3ncnc(Nc4ccc(OCc5cccc(C(F)(F)F)c5)cc4)c3c2)cs1	1.69	0.88	-1.85	4.2	3.19	2.78	1.51	1.27	2.16	0.83	2.12	-2.46	-3.03	1.85	-0.47	0.76	3.63	-0.59	0.33	-1.19
Cc1ccc(NC(=O)CC2CC2)cc1-c1ccc(C(=O)NCC2CC2)cc1	3.92	-0.32	3.16	29.7	74.3	17.2	60.8	3.22	4.09	0.38	2.02	-0.1	1.32	2.05	3.63	0.9	1.78	-3.28	-2.41	-0.38
CCS(=O)(=O)c1ccc(OC)c(Nc2nccc(N(C)c3ccc4c(C)n[nH]c4c3)n2)c1	4.25	-3.37	-0.4	5.92	8.09	3.01	3.67	4.71	2.73	2.34	3.12	-3.64	-4.44	4.66	3.7	2.01	2.75	0.2	-1.28	4.16
Cc1cc(Cl)cc2c1NC(=O)C2=NNc1ccc(S(N)(=O)=O)cc1	4.37	0.26	-0.13	-2.89	3.98	3.77	7.2	-1.04	1.98	0.32	2.01	-1.22	1.09	0.48	1.85	0.72	4.67	-5.44	3.24	0.93
NS(=O)(=O)c1ccc(N/N=C2\C(=O)Nc3ccc(Cl)cc32)cc1	4.54	-0.26	0.76	0.03	4.11	3.71	5.91	1.25	3.33	0.26	2.14	-1.45	0.49	2.11	2.12	0.01	0.13	5.17	-1.54	0.4
